Giardia killer: kills Giardia lamblia; actives 0.15% (n = 340,000); Giardia lamblia trophozoite viability; activity change, % at 7.66 µM, hits read low; in the data active = activity change below about -80%; inconclusive = between about -30% and that limit;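 note: parasites exposed to compound for two days anaerobically before the ATP read; % is set by controls: 0 for no effect and ±100 for the full control effect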
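Giardia trophozoites, 100 cells per well, were exposed to compounds for 48 hrs at 37 deg C under anaerobic conditions; viability was then read as ATP content by bioluminescence after 15-30 min at room temperature.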
RORg inh: blocks mouse ROR gamma transcriptional activity; actives 5.4% (n = 310,000); Drosophila S2 Gal4-RORgamma UAS-luciferase reporter, 20 h; Potency, µM (doses to about 53.6 µM), for inactives: top-dose activity change, negative = inhibition, usual class: inhibitors; AID 2551; P51450; note: potency is the fitted concentration of half-maximal effect; % is set by controls: 0 for no effect and ±100 for the full control effect; nearly all actives have a fitted effect of over 60% in size
Target sequence (P51450 whole entry, looked up, the tested form may be a part): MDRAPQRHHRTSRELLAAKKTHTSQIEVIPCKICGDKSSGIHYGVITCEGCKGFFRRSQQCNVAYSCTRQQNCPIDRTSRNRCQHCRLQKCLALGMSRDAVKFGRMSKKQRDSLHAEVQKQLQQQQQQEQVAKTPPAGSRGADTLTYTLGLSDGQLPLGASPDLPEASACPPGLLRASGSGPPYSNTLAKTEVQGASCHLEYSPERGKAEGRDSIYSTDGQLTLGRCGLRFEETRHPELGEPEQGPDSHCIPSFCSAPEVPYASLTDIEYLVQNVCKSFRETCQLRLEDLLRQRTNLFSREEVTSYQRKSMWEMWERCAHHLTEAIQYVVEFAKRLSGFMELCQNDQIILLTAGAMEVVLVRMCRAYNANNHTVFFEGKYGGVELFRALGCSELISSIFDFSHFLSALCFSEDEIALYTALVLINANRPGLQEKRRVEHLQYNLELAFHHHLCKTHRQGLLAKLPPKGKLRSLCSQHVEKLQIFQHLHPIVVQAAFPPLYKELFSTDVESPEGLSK
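Read-out: Photinus luciferase luminescence; inhibitors lower reporter signal. Insect Schneider cells with Gal4-ROR gamma fusion under metallothionein promoter, UAS reporter; 700 uM final copper sulfate induction, 20 hr, ambient temperature.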
a7 integrin act: activates integrin-mediated alleviation for muscular dystrophy; alpha7betagal myoblasts, beta-gal FDG fluorescence, 48 h; Potency, µM (top dose mostly 38.3 µM), inactives show at the highest dose activation, hits mostly activators; actives 0.064% (n = 350,000); AID 624291;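 note: potency is the fitted concentration of half-maximal effect; 100% = response of the positive control SU9516; nearly all actives have a fitted effect of over 60% in size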
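alpha7betagal+/- myoblasts (passage 13, 250/well) treated 48 h at 37C with compounds at 1:260 dilution of DMSO stock. Lysed, then beta-galactosidase activity read as FDG fluorescence (ex 480/em 540) after 30 min, with pre-read for autofluorescence.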
ERG Ets-DNA blk: blocks human ERG Ets domain binding to DNA | fluorescence polarization, His-ERG Ets domain / labelled DNA | actives 0.028% (n = 370,000) | P11308 | AID 624246 | Potency, µM (top dose mostly 76.9 µM), inactives show top-dose FP activity, negative = inhibition, hits mostly inhibitors; active = well fitted inhibition curve with a large enough effect in the polarisation, with a control signal flat; inconclusive = small, poorly fitted or top-dose-only effect, or effect the other way, or a change in a side signal; inactive = no such curve, though single readings can be large or run the other way; the % refers to the polarisation;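 note: polarization taken with two DNA probes labelled with fluorescein and Texas red; potency is the fitted concentration of half-maximal effect; % of control where 0% means no effect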
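His-tagged ERG Ets domain (1 uM in the protein solution; 300mM KCl, 50mM Tris-HCl, 1mM EDTA, 1mM DTT, pH 7.5) received compound, then a probe mix of 5 nM fluorescein-DNA and 100nM Texas-615-DNA. Fluorescence polarization was read for both dyes.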
Gal4-VP16 FLuc: counter-screen for ROR gamma inhibitors: Gal4-VP16 reporter | Drosophila S2 Gal4-VP16 UAS-luciferase, luminescence, 20 h | actives 3.5% (n = 310,000) | AID 2546 | Potency, µM (series often up to 53.6 µM), for inactives: at the highest dose activity, negative = inhibition, actives largely listed as inhibitors;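 note: Gal4-VP16 expression switched on by copper sulfate through the metallothionein promoter; potency is the fitted concentration of half-maximal effect; % is set by controls: 0 for no effect and ±100 for the full control effect; nearly all actives have a fitted effect of over 50% in size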
The depositor's hits bear a star; ? = inconclusive; nt = no result shown; ! = repeats disagree; [ ] = remark or other dose. The entries come from a sample that favours hits as a whole. Unless noted, calls come from the whole dose curve; as a rule, active = well fitted curve in the direction sought with a large enough effect; inconclusive = small, poorly fitted or top-dose-only effect, or another doubt; inactive = no such curve, though single readings can be large; an effect the other way counts as inactive or inconclusive.

SMILES | Giardia killer | RORg inh | a7 integrin act | ERG Ets-DNA blk | Gal4-VP16 FLuc
O=c1cc(-c2ccc(O)c(O)c2)oc2ccccc12 | nt | 3.2µM* | nt | nt | 1%
N=c1oc2cc(O)ccc2cc1C(=O)Nc1ccc(Cl)cc1 | 4 | 2.2µM* | 36% | -4% | 2µM*
O=C(CCC(=O)N/N=C/c1ccco1)N/N=C/c1ccco1 | 3 | 8% | 28% | -8% | -2%
NC(=S)N=Nc1c(O)n(CCCl)c2ccc(Cl)cc12 | -15 | 0.79µM* | -41% | 11% | 3.5µM*
Cc1ccc2nc(SC(C(=O)Nc3ccc(F)cc3)c3ccccc3)[nH]c2c1 (stereo not drawn) | 11 | 13µM* | 16% | -13% | ?
Cc1cccc(C)c1NC(=S)Nc1ccc(F)cc1 | 3 | 10µM* | -11% | -5% | ?
COc1ccccc1CCNC(=O)C(=O)NCC1CCCN1S(=O)(=O)c1ccccc1 (stereo not drawn) | 14 | nt | -25% | 19% | nt
CC(=O)c1ccc(-c2ccc(C3C4C=CCCC4(C)C(=O)N3Cc3ccccc3)c(F)c2)cc1 (stereo not drawn) | 36 | 45% | nt | nt | -9%
CC(C)(C)OC(=O)CNC(=O)c1nc[nH]c1C(=O)N1CCNCC1 | -20 | nt | -15% | -2% | nt
CCOc1cc(NC(=O)CCl)c(OCC)cc1NC(=O)CCl | 37 | 13µM* | -48% | -5% | 20µM*
O=C(/C=C/c1ccccc1)NC(=O)c1ccccc1O | 7 | -17% | 0% | 3% | ?
CSc1ccccc1NC(=O)C1CC(c2ccccc2O)=NO1 (stereo not drawn) | 11 | ? | -22% | nt | ?
S=c1[nH]nc(-c2ccco2)n1/N=C/c1ccccc1Cl | 14 | 3.2µM* | -1% | -4% | 22µM*
CN(Cc1ccccc1C#N)S(=O)(=O)c1cccs1 | -9 | 10% | 5% | -2% | -14%
CC(C)c1ccc2oc3nc(N)c(C(=O)O)cc3c(=O)c2c1 | nt | 7.9µM* | nt | nt | 4µM*!
CNC(=S)NCc1ccc2[nH]c3c(c2c1)CCCC3 | -17 | 18µM* | 34% | -4% | -14%
Cc1ccc2nc(-c3ccc(N)cc3)sc2c1 | ? | 4.5µM* | 13% | 10% | 10µM*
O=c1c2[nH]c3ccccc3c2ncn1CCC1=CCCCC1 | 14 | 44% | 3% | 8% | -3%
Cc1cc(NC(=O)c2ccccc2F)n(-c2nc3ccccc3[nH]2)n1 | 2 | 1.1µM* | -35% | -6% | 4.5µM*
Cc1ccc(C(=O)OC[C@H]2O[C@H](Cl)C[C@@H]2OC(=O)c2ccc(C)cc2)cc1 | nt | 22% | nt | nt | -11%
O=C(Nc1nnc(-c2ccc3c(c2)OCCO3)o1)c1ccc(Cc2ccccc2)cc1 | -3 | 5.6µM* | -21% | 5% | 7.1µM*
Cc1cc(C)nc(-n2nc(C)cc2Nc2ccccc2)n1 | -17 | 0.11µM* | -5% | -4% | 0.22µM*
CCCCCC(=O)NNC(=S)NC(=O)c1ccc([N+](=O)[O-])cc1 | -12 | 2.8µM* | 17% | 2% | 6.3µM*
Cc1ccc2oc(-c3ccc(NC(=O)CC(C)C)cc3)nc2c1 | -10 | 0.28µM* | 8% | ? | 1.1µM*
Cc1ccc(NC(=O)Cc2ccc(-n3c(C)nc4cccnc43)cc2)cc1C | nt | nt | nt | 1% | nt
SMILES | Giardia killer | RORg inh | a7 integrin act | ERG Ets-DNA blk | Gal4-VP16 FLuc
CC1CCN(C(=S)NC(=O)c2cccs2)CC1 | 9 | 0.25µM* | -13% | -2% | 0.89µM*
C/C(=N\NC(=S)NCCc1ccccc1)c1ccc(O)cc1O | -2 | ? | -27% | -5% | ?
Cc1cccc(OCC(=O)O/N=C(\N)c2ccncc2)c1 | -8 | -3% | -1% | 1% | 15%
Cc1ccc(Cl)cc1N1CCN(C(=O)c2cn(C)c3ccc(S(=O)(=O)N4CCCC4)cc3c2=O)CC1 | nt | nt | nt | 3% | nt
CN(C)CC(CCC(CN(C)C)C(=O)c1ccccc1)C(=O)c1ccccc1 (stereo not drawn) | 3 | 7.1µM* | -17% | 8% | 10µM*
O=C(C1CCN(Cc2ccc(OCc3ccccc3)cc2)CC1)N1CCCC1 | 5 | -36% | -8% | -7% | -1%
O=C(Nc1nncs1)C12CC3CC(CC(C3)C1)C2 | -7 | -20% | -42% | -7% | 2%
O=C(OCC(=O)N1CCOCC1)c1ccccc1OCc1ccccc1 | -6 | nt | -26% | 3% | nt
Oc1ccc2ccccc2c1C=Nc1ccccc1Br | -2 | 13µM* | -7% | 5% | -29%
COc1cc2c(cc1OC)C(c1ccc(-c3cc(Cl)ccc3Cl)o1)=NCC2 | -1 | 0% | -19% | -2% | -1%
C=CCN(C(=O)CNS(=O)(=O)c1ccccc1)C(C(=O)NCCOC)c1ccncc1 (stereo not drawn) | -7 | 15%[0.365 µM] | -6% | 13% | nt
O=C(N/N=C/c1ccsc1)c1ccc2c(c1)OCO2 | 8 | nt | 9% | 14% | nt
CCOC(=O)CNC(=S)N(Cc1ccccc1F)C1CCCCC1 | 28 | 11µM* | 13% | 7% | -6%
CC1CCN(C(=S)c2cn(Cc3ccccc3F)c3ccccc23)CC1 | 8 | 0.89µM* | -49% | 1% | 4.5µM*
Cc1c(C(=O)N/N=C/c2ccoc2)cccc1[N+](=O)[O-] | 8 | -4% | ? | -2% | ?
CCCOc1ccc(CSC(CC(=O)O)C(=O)O)cc1 (stereo not drawn) | -29 | -14% | 21% | -26% | -3%
CCOC(=O)C1=C(c2ccccc2)NC(=O)NC1c1ccc(OC)cc1OC (stereo not drawn) | -9 | 1% | 15% | 12% | 9%
COc1ccc2cc3cc(C(=O)NCCc4ccccc4)sc3nc2c1Cl | nt | nt | nt | -8% | nt
O=C(O)CCc1ccc(-c2cccs2)o1 | 10 | 11µM* | -28% | nt | ?
N#Cc1cc([N+](=O)[O-])ccc1NC(=O)CSc1n[nH]c(=O)[nH]c1=O | 13 | nt | 15% | -1% | nt
CCOC(=O)c1cc2c(=O)n3ccccc3nc2n(C(C)C)c1=NC(=O)c1cc2ccccc2o1 | nt | nt | nt | 0% | nt
Cc1cc(C)c2nc(NC(=O)c3ccc(S(=O)(=O)N4CCCC4)cc3)sc2c1 | nt | nt | nt | 3% | nt
O=C(Nc1nnc(CCc2ccccc2)s1)c1cccc(F)c1 | 20 | 18µM* | ? | 3% | -17%
NC(=O)c1cccnc1Oc1ccc(Cl)cc1Cl | -5 | -1% | 10µM* | 2% | 14%
CCOC(=O)c1cnc(-n2nc(C)cc2C)nc1Nc1ccc(N(C)C)cc1 | -1 | 0.79µM* | -24% | 2% | 1.1µM*
Cc1nc2ccn(Cc3cccnc3)c(=O)c2cc1C(=O)NCc1ccccc1 | nt | nt | nt | 4% | nt
Cc1cc2c(cc1Cl)C(c1ccc3c(c1)OCO3)CC(=O)O2 (stereo not drawn) | nt | 0% | nt | nt | 0%
Cc1ccc(CNC(=O)CC(C)CC2=NS(=O)(=O)c3ccccc3N2)cc1 (stereo not drawn) | nt | nt | nt | 1% | nt
CSc1nn(CC(=O)Nc2cc(C)ccc2C)c(N)c1S(=O)(=O)c1ccccc1 | nt | nt | nt | -3% | nt
CNC(=S)NNC(=O)CSCc1c(Cl)cccc1Cl | -9 | 11µM* | 18% | -3% | 20µM*
